From the supplement of paper PMC12632987
Whole data set: some 4,500 sequences, median “median log2 fold change of GCK-ALFA target abundance (FLAG IP / Myc IP barcode read proportion)” near 0.078, cut for the lowest 2% near -0.6. Only a selection was taken, and the lowest values are over-represented in it overall.

B1: GBRAP_11_2908 (protein)
chain: KKEKLKEAAKLAEKAAKLIEQLIKNGADDKELWAEAEKAAEELLKLAKEYLDESTVELAEYALELLKKAQADPKNAQQYLNEALATVRVILGQILLAIEE
B2: GBRAP_78_6697 (protein)
chain: EVEELLEKALELLDQALKLSKQLPEDLRNEVTYHLVEAITDLEEAIEEGADLEELKEALEHLDKAIALVKANDTPLTQPLLKLLTEAKKLLEEAIKKLEE
B3: GBRAP_125_3109 (protein)
chain: SEDELLAALRALARALGFSEEEAEEAAELARRFSLRQTLYAIFLAEGEEELADLVEQLTEEQARAALAALAAWLAAHPDATKEEVLAQARAILEAELARA
B4: GBRAP_9_7186 (protein)
chain: MQEKKEKILEEVKEELELAIEVAPEEYKELIKEKTEEVLKELEKAVKDENTTLEELLKKLEELFEKLIEIAKKNVPKETYLQIEAILGTAILSAEEIIEE
B5: GBRAP_26_5464 (protein)
chain: MEEAFREASDRVDEIAAKLSNPEAAAAVRAEADTILLELEERIEAGEDIEKAVKEAEEEFLKEAREIGKEEGLPEEEIERLEKELSEVFKELEERLKKAK
B6: GBRAP_160_4037 (protein)
chain: NEKLKKLKKFAEEVFEEAKELVEGTSVEEAAVIIDVAAGEIIMEAVELGIDDDELEDFIDEIGDEAVAYLLAHPDLSEEEIKELIEEAREKVLEKIDEAE
B7: GBRAP_160_4038 (protein)
chain: NEKLEKLAKFAEEVFKEAEELIKGTTVEEAAVIVDVATGEIIMEAVELGIDNDELEDFIDEIGDEAVAYLLAHPDLTEEEIQALVKEAKEKILKKIKEAS
B8: GBRAP_52_6009 (protein)
chain: MREELRERLEEALALVRAGRLEEARALVTELVESLDEEELELLIELLAEMAREAAPEDFDAVWTLAELVAEEMRRAGKDEVLADLLEARVAAALYEAEQR
B9: GBRAP_52_5877 (protein)
chain: MLEEAVKLLEEAVKAKKEGKEKELKEILKKIVEEFSEETILAAVKKLAEKVLTKSLEEAEAFYETVELLSDILLEAGKSEEIASLMEAIAGATLYTVEQK
B10: GBRAP_11_2629 (protein)
chain: KKEILKKKAELAKKLAEKVEKLLKEGVDNEELLKEIEKLLKEIAELTEKYGTEADKSLVEVAKELFEEAKKDKENKEKYLKELLAAAKVLEGDYLLEIEE
B11: GBRAP_35_5618 (protein)
chain: MSDEELTDMLVDLIEDATAAVPDVSVETLAAIAASLSRAVRSLAEELAGNAENLRRLADAVEALRDAIERHHGDDPLAQETIAALTATAEEIRARAAASE
B12: GBRAP_160_4664 (protein)
chain: SEEIEKLLEEIRELLLETLDWTKDLDPASREALLRAAVGDVLQLLFENPLVTDEVEDYAEEVLEEMREYVLANPDLTDEEREALVDEVVDKIREKILEES
B13: GBRAP_11_2937 (protein)
chain: EKEKLKKAQELAKEAQELLKKIQKAGKLDEELLKKAQELLKKAAELAKELGLEEEQKDLELAQELLEEVQKAGKLDETKVAAAQALVFDVAHELEEKLEE
B14: GBRAP_52_6133 (protein)
chain: MREELREKVLELLELVKAGKLEEAKKRLLKIAKELSDEELREFAREFAEVVRELPPEDLDAAAELLELAEEALEEAGRPEELISLLIGEGARALYEVEQR
B15: GBRAP_11_2673 (protein)
chain: MKEKLLEAAELAEKAAKLVEELIKEGVDNEELLKELKKLLEELKKLAKEYLSKALQKDVEVAEELFKELLEDEENRLEYAEQLLAALRVLEGNLLLEADE
B16: GBRAP_52_6314 (protein)
chain: MSERMEELARRLLELMLAGDEEGARALIRELVKTLSEEELLLLAEELARLAKTLDAEGLDALARLLELIEDEMEEEGVDERIIAEIRGIIITAIYEAEQR
B17: GBRAP_53_6413 (protein)
chain: AEAEIAALRAEVKATARAAAAADEATLAALVAEIGALLAALKAAGMPDEELTALAEEVARTLRAAGAPDSALVALAGHLAALGLEEATAAVAEEAVEELE
B18: GBRAP_35_5549 (protein)
chain: DSDREIAEMLVDTIEDIVEALPDVSEEDKIALAKAAIRLARDLVELKPKDEELIKRAIEALERIKEILEESDLPEEDKEELIEEIEELIEELKKLLEENK
B19: GBRAP_35_5548 (protein)
chain: DSDEETAEMLVDTIEDIVEALPDVSEEDRVALAEAALRLARDLVELQPKNKELIKRAIEALERIKEIIEESDLPEEVRERLVREIEELIEELKKILEENE
B20: GBRAP_122_2955 (protein)
chain: SKEEEVERLVEETVEAAKKGDFAATILEALKEAAERFDAESLIRLAERLAERARELGKEAEAALAFATAAQWLLEERPELAEAADRLLELADELLDLLEE
B21: GBRAP_166_4966 (protein)
chain: MEEEIKEEFKKYLEELKEKMKKANEEEKLELLAEAAEKLREAKEAGVSRETLRELIRYLIELAKEVGLTDSQVYGALSILADLDEEEIDILEEEIAEVRA
B22: GBRAP_166_4889 (protein)
chain: STEEAIREIERLAEEAIANIAALTPEELLAVFIEMVEIVERAGATPELRAALAEAAARIVAAAVAAGRDWDEVESLALAAVGDDEELLDAVEATLAALRA
B23: GBRAP_74_6553 (protein)
chain: SAALKKEIDAAAKAGDADKLIKLARKAVKEGDIDVAVHALGQLAKLAVKKAKAGDYDELDKLIDAIVEILEKVPDEALTDETWKAIAAAIKAAIEAEKAR
B24: GBRAP_160_4776 (protein)
chain: SEKEEKLKKKIKEAKEEILESIDTLSPEETLTVAIGETGDIIMEAEELEFDNEELLDSIDEIMDELIEELEKNKNASPEEKKKIVEEKFEKLLKELEKLT
B25: GBRAP_160_4428 (protein)
chain: SEKLKKAKEKIEEIIEETVEMMKGQSAEERQVLVRVARGEIILELEELGLLTDEVDEVIDEEFDEIVEYIAENPDISDEELRELLEEAREKILKELEKVS
B26: GBRAP_14_3860 (protein)
chain: VEALVKAVERTAESTKELIAEIAPEHAEEIKAKVEELAKEIIEKIKKENLNIEEVEELVDEAAEKLGAYMREKGYLSDTEIAAFKAHLLSEFLLELEEIE
B27: GBRAP_160_4725 (protein)
chain: EEEIKEFVEEFREEFLETLELTKDESKENAKALFRGTAGEILQDAFENPFLTDEQEDVVAEILDELVEELEKNFDASLEEKKEIVEEKMEELLEKLLELS
B28: GBRAP_128_3486 (protein)
chain: STEEVVAKTKELMEKIKNSSLEEVEEIARELVELLGQADPESREAATEVILEKLKELSAEKLEILADVLRERQPELDPFGAEQAAEIQVEALNEAEEKEE
B29: GBRAP_52_6312 (protein)
chain: MHERMRELAEELLELMLAGDREGARALAREIVATLSEEELLLLAEELAELAEELDEEELEKAAELLFILEDEMEAAGVDERVIAEMLGIIITAIYKAEQK
B30: GBRAP_52_6313 (protein)
chain: MREEMRAQAEELLALMLAGDRDGARALAEELVATLSEEELLLLAEELAKLSETLNAEELDKAMELLEILEDVMEEAGVDERVIAEIRGIVITAIYKAEQK

Target: GABARAP, O95166
Sequence (O95166 whole entry, the tested form may be a part): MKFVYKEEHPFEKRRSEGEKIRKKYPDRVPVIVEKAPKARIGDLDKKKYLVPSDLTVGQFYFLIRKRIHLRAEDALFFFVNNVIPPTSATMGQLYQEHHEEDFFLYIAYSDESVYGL
Test: median log2 fold change of GCK-ALFA target abundance (FLAG IP / Myc IP barcode read proportion) (log2 ratio); each designed protein is fused to an ALFA-tag nanobody in HEK293 cells to bring the named protein to FLAG-tagged glucokinase (GCK); Myc marks an untargeted standard; higher = target protein stabilised (more abundant)
Settings: target protein: 3xFLAG-MCP-GCK-ALFA reporter; HEK293 landing pad (RPLP)
Summary of the method: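 Binders fused to an ALFA nanobody were recombined as a library into HEK293 landing-pad cells, which were induced with 2 μg mL^−1 doxycycline and then transfected to express a FLAG-tagged target and a Myc-tagged standard. After 48 h, circular RNA barcodes recovered by anti-FLAG and anti-Myc immunoprecipitation of lysates were reverse transcribed, amplified and sequenced. Each binder's target abundance is the median log2 ratio of FLAG to Myc barcode read proportions, from barcodes present at ≥10^−7 in both replicates, binders carrying ≥3 barcodes per replicate, a 10^−6 pseudocount and pooled replicates.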

Row | Binder | median log2 fold change
1 | B1 | 0.209
2 | B2 | 0.0855
3 | B3 | -0.77
4 | B4 | -0.362
5 | B5 | 0.274
6 | B6 | -0.581
7 | B7 | -0.621
8 | B8 | -0.0383
9 | B9 | 0.168
10 | B10 | 0.182
11 | B11 | -1.48
12 | B12 | -0.406
13 | B13 | 0.139
14 | B14 | 0.086
15 | B15 | 0.0764
16 | B16 | -0.236
17 | B17 | 0.295
18 | B18 | -0.761
19 | B19 | -0.485
20 | B20 | -0.119
21 | B21 | -0.12
22 | B22 | 0.108
23 | B23 | -0.699
24 | B24 | 0.018
25 | B25 | 0.0554
26 | B26 | 0.302
27 | B27 | 0.0697
28 | B28 | 0.224
29 | B29 | -0.795
30 | B30 | -0.0291
